# Source: PubChem BioAssay (NCATS)
# Where “and” joins values, the source holds several entries; their conditions need not be identical. Equal values may be shown once. Results filed as inconclusive are left out. Where a call stands in place of a potency, no number is given. Where a structure was tested more than once in an assay, its records may differ in their call. Calls of active or inactive are those of the source. Unless noted, calls come from the whole dose curve; as a rule, active = well fitted curve in the direction sought with a large enough effect; inconclusive = small, poorly fitted or top-dose-only effect, or another doubt; inactive = no such curve, though single readings can be large; an effect the other way counts as inactive or inconclusive.
# Tests used:
# [1] = biological target: Thyroid hormone receptor beta (Homo sapiens) (UniProt P10828); assay: qHTS assay for small molecule agonists of thyroid hormone receptor beta signaling (AID 588545; calls by dose curve); conditions: TR-UAS-bla GripTite HEK 293, beta-lactamase ratio, agonist mode, 18 h, percent of T3 response, DMSO as zero; series mostly up to 76.7 µM
# Summary of the method: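 HEK 293 TR-UAS-bla; agonist mode; 18 hrs, 37 C; CCF4, ex 405/em 460 and 530 nm; norm. T3 10 nM = 100%, DMSO = 0%; Hill fit → EC50, efficacy.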
# [2] = qHTS assay for small molecule antagonists of retinoid X receptor alpha signaling (AID 588546; active = well fitted inhibition curve with a large enough effect in the signal ratio, with a control signal flat, not every such curve was filed as active; the % refers to the signal ratio; note: potency is the fitted concentration of half-maximal effect;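 for max response: cells stimulated with 9-cis-retinoic acid as agonist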); conditions: HEK293T RXRa-UAS-bla, beta-lactamase ratio, antagonist mode; measured here: W530 green channel, cytotoxicity proxy
# Summary of the method: (§1)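 Beta-lactamase reporter inhibition, read as CCF4 fluorescence ratio (ex 405, em 460/530 nm) after 2 h at RT. HEK293T UAS-bla cells, 2500/well, were stimulated with 9-cis-RA at 500 or 100 nM final alongside test compound for 18 h at 37 C.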
# [3] = biological target: Retinoic acid receptor RXR-alpha (Homo sapiens) (UniProt P19793); assay: as above; conditions: HEK293T RXRa-UAS-bla, beta-lactamase ratio, antagonist mode
# Summary of the method: as §1
# [4] = biological target: Voltage-gated inwardly rectifying potassium channel KCNH2 (Homo sapiens) (UniProt Q12809); assay: qHTS Assay for Small Molecule Inhibitors of the Human hERG Channel Activity (AID 588834); conditions: U2OS BacMam hERG, FluxOR thallium flux fluorescence; series mostly up to 46.1 µM;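 note: lower thallium flux fluorescence means stronger hERG block; nearly all actives have a fitted effect of over 50% in size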; note: potency is the fitted concentration of half-maximal effect
# Summary of the method: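 Cells were infected with hERG-BacMam virus for 4 hrs at room temperature, grown overnight, then seeded at 2000/well. After dye loading and roughly 10 min compound treatment, thallium influx was triggered and fluorescence recorded.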
# [5] = biological target: Luciferin 4-monooxygenase (Photinus pyralis) (UniProt P08659); assay: Biochemical firefly luciferase enzyme assay for NPC (AID 624030);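 note: purified P. pyralis luciferase at 10 nM with luciferin and ATP substrate; nearly all actives have a fitted effect of over 70% in size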; conditions: purified P. pyralis luciferase, luminescence, 5 min; series mostly up to 58.6 µM
# Summary of the method: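 Counter-screen for direct inhibition of the luciferase enzyme by approved-drug library compounds, run at 10 nM enzyme in 50 mM Tris acetate (final). Luminescence was read within 5 min of enzyme-buffer addition and normalized to PTC124 versus DMSO (0%).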
# [6] = S16 Schwann cell viability assay (CellTiter-Glo assay) (AID 624031); conditions: S16 rat Schwann cells viability, 24 h; series mostly up to 57.5 µM;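 note: cellular ATP luminescence as a viability measure; nearly all actives have a fitted effect of over 70% in size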
# Summary of the method: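 Untransfected S16 rat Schwann cells; compound 24 h, 37 °C/5% CO2; CellTiter-Glo ATP luminescence. % activity vs no-cell wells and DMSO controls (0%); concentration-effect curves classed by r2, response magnitude, activity.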
# [7] = biological target: Glutaminase kidney isoform, mitochondrial (Homo sapiens) (UniProt O94925); assay: qHTS for Inhibitors of Glutaminase (GLS): LOPAC Validation (AID 624146); conditions: glutaminase enzyme activity inhibition; series mostly up to 46.1 µM; note: nearly all actives have a fitted effect of over 60% in size; note: potency is the fitted concentration of half-maximal effect
# Summary of the method: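 hKGA; 45 mM KH2PO4 pH 8.2 + 0.02% Tween-20; cpd via pin tool; 1 mM Gln soln; GluOx/HRP/Amplex Red; RT 30 min; fluor. t0 & final.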
# [8] = qHTS of Trypanosoma Brucei Inhibitors: LOPAC Validation (AID 624147); conditions: purified enzyme assay, luminescence, 45 min; series mostly up to 57.5 µM
# Summary of the method: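 Luminescence from Kinase-Glo Plus, added after a 45-minute room-temperature reaction, served as the end-point read-out. The enzyme and substrate were preincubated with compound before ADP (130 uM final) initiated turnover. Concentration-effect curves came from normalized qHTS data.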
# [9] = biological target: Glucagon-like peptide 1 receptor (Homo sapiens) (UniProt P43220); assay: qHTS of GLP-1 Receptor Agonists: LOPAC Validation (AID 624148); conditions: GLP-1R agonist cell assay; series mostly up to 46.1 µM;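 note: higher luminescence signal means agonism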
# Summary of the method: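 HEK293 cells stably co-expressing a cAMP-responsive luciferase reporter and a hypersensitive GLP-1R were plated 12 h at 37 °C and exposed to compounds for 4-6 hr at 37 °C, 5% CO2. Luminescence was read 12 min after adding detection reagent.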
# [10] = qHTS of Nrf2 Activators: LOPAC Validation (AID 624149); conditions: Nrf2/ARE reporter cell assay; series mostly up to 46.1 µM
# Summary of the method: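 Following overnight seeding in 5% FBS OPTI-MEM, AREc32_Fluc cells receive compounds for a 24 hr incubation at 37 deg C with 5% CO2. Steady-Glo is added, and after 30 min at RT luminescence is recorded.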
# [11] = HTS Assay for Allosteric Antagonists of the Human D2 Dopamine Receptor: Hit Validation in HTRF (AID 624455); conditions: Cells stably expressing D1 dopamine receptor, inhibition mode; series mostly up to 46.1 µM;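 note: stable D1 dopamine receptor cell line scored for blocking the D1 response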
# Summary of the method: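 Validation of hits used D1 receptor stably expressed in cells with HTRF detection of response inhibition; origin screen measured calcium flux following EC80 dopamine in a force-coupled, inducible Hek293 Trex D2 cell line.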
# [12] = biological target: Thyroid hormone receptor beta (Homo sapiens) (UniProt P10828); assay: qHTS assay for small molecule antagonists of thyroid hormone receptor beta signaling (AID 588547; active = well fitted inhibition curve with a large enough effect in the signal ratio, with a control signal flat, not every such curve was filed as active; the % refers to the signal ratio;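 note: cells stimulated with 0.4 nM T3 agonist during compound exposure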); conditions: TR-UAS-bla HEK293, beta-lactamase ratio, antagonist mode, 18 h
# Summary of the method: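 TR-UAS-bla GripTite HEK293 cells in 2% charcoal/dextran FBS medium were preincubated 4 h at 37 C, given compound (0.59 nM to 92 uM) plus 0.4 nM T3 (final) for 18 h, then CCF4 for 2 h at RT; Hill fit gave IC50.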
# [13] = S16 Schwann cell PMP22 intronic element firefly luciferase assay (AID 624032); conditions: S16 rat Schwann cells, PMP22 element FLuc, 24 h; series mostly up to 57.5 µM; note: nearly all actives have a fitted effect of over 30% in size; note: potency is the fitted concentration of half-maximal effect
# Summary of the method: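 Rat S16 Schwann cells stably carrying a PMP22 intronic element-driven Fluc reporter were seeded overnight, then exposed to compounds for 24 h at 37 °C. Luminescence was normalized to PTC124 (positive control) and DMSO (0% activity).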
# [14] = S16 Schwann cell PMP22 intronic element beta-lactamase assay (AID 624044; calls by dose curve; note: nearly all actives have a fitted effect of over 15% in size; note: potency is the fitted concentration of half-maximal effect); conditions: S16 rat Schwann cells, PMP22 element beta-lactamase FRET, 24 h; series mostly up to 38.3 µM
# Summary of the method: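 Beta-lactamase reporter under a PMP22 intronic regulatory element in stable S16 rat Schwann cells; 24 h compound exposure. 460 nm blue signal normalized between DMSO (0%) and potassium clavulanate, with 535 nm FRET tracking viability; curves classed by r2 and response.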
# [15] = Cell Proliferation Assay against the TMD8 Cell Line (AID 651645); conditions: TMD8 DLBCL cell line proliferation/viability; at 46.1 µM (top of the series);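 note: cells exposed to compound for 48 h before reading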
# Summary of the method: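 Seed log-phase TMD8 cells in RPMI containing 5% FBS, add compounds at once, incubate 48 hours at 37C. Equilibrate to room temperature, add CellTiter-Glo, read luminescence after 15 minutes and express relative to DMSO and bortezomib controls.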
# [16] = Cell Proliferation Assay against the HBL1 Cell Line (AID 651646); conditions: HBL1 DLBCL cells; at 46.1 µM (top of the series);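 note: cells exposed to compound for 48 h before reading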
# Summary of the method: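 After a 48 h incubation of 500 HBL1 cells/well in phenol red-free RPMI plus 5% FBS, relative luciferase units from CellTiter-Glo gave percent activity against DMSO and 9.2 uM bortezomib (final) controls.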
# Chain of Retinoic acid receptor RXR-alpha (Homo sapiens) (P19793 whole entry, looked up): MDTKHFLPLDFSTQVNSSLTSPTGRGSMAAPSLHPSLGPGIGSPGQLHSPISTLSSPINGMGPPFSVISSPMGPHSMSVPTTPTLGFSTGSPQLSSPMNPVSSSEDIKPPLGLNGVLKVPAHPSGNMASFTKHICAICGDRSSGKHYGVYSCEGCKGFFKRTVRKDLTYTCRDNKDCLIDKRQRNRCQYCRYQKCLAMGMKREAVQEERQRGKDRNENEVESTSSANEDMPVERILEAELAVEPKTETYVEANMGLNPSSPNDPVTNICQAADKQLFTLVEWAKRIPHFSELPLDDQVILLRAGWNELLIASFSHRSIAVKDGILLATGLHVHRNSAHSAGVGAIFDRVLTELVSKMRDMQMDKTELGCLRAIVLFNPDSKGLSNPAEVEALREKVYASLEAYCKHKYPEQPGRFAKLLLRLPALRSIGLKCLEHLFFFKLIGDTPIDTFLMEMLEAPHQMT
# Chain of Voltage-gated inwardly rectifying potassium channel KCNH2 (Homo sapiens) (Q12809 whole entry, looked up): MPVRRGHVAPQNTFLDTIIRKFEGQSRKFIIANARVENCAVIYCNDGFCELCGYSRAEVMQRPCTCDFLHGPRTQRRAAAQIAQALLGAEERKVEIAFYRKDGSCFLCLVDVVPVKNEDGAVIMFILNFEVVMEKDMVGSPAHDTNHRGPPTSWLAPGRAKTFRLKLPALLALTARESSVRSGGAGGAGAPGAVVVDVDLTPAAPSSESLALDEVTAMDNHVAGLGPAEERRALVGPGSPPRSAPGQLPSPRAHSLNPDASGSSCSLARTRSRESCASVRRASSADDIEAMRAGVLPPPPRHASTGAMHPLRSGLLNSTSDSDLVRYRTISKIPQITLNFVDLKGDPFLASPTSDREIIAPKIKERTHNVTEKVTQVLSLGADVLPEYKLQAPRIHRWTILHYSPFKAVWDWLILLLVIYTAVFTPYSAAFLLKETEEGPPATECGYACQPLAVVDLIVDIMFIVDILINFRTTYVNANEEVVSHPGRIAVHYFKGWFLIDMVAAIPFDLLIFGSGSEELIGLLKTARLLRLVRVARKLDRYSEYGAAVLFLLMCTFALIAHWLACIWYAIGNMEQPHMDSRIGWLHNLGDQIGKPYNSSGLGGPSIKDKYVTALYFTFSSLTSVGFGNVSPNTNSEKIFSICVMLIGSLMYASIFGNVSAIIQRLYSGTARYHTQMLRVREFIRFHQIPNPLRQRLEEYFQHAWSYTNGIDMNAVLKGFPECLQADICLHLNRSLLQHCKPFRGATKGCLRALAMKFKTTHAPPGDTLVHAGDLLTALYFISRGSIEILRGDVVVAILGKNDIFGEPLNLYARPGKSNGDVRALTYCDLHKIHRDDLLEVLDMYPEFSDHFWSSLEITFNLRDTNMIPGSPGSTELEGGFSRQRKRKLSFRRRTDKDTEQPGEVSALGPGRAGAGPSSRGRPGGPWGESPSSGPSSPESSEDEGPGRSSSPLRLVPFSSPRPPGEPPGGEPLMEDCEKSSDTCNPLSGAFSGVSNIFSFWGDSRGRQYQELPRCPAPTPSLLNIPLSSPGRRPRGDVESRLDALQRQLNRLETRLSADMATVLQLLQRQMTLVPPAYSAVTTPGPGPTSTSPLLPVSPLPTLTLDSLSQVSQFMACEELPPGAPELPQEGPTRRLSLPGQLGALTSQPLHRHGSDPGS
# Chain of Glutaminase kidney isoform, mitochondrial (Homo sapiens) (O94925 whole entry, looked up, canonical isoform): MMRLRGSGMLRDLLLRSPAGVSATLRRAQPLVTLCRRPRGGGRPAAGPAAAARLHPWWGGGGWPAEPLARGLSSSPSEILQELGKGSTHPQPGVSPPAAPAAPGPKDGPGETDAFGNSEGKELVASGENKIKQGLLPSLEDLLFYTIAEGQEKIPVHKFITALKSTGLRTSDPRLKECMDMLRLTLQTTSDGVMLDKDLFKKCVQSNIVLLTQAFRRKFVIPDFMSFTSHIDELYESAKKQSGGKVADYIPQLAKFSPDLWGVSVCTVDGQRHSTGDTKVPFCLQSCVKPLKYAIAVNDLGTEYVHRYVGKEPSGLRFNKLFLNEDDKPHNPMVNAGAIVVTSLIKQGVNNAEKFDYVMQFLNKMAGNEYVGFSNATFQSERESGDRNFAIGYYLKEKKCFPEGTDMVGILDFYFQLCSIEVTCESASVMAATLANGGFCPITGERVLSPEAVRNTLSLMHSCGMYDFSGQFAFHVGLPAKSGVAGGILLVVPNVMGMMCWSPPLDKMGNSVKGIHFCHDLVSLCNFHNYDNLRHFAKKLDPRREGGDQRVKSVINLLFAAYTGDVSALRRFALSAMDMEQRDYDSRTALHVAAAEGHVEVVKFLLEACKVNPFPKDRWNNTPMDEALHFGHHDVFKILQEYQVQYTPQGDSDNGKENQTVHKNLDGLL
# Chain of Luciferin 4-monooxygenase (Photinus pyralis) (P08659 whole entry, looked up): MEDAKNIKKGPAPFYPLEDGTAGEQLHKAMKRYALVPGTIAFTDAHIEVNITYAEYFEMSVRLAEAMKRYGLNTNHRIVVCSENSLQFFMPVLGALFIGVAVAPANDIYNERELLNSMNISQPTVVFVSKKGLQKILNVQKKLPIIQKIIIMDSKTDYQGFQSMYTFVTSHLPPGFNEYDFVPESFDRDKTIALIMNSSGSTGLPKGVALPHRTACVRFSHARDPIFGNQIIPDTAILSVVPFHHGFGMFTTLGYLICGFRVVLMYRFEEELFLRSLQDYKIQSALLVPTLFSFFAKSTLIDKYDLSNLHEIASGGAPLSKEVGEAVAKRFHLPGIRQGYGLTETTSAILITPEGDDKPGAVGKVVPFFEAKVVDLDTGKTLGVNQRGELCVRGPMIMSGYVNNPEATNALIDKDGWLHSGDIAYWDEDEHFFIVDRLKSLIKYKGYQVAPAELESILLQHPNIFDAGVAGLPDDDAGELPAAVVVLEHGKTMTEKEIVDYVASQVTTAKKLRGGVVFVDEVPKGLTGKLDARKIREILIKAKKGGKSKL
# Chain of Thyroid hormone receptor beta (Homo sapiens) (P10828 whole entry, looked up): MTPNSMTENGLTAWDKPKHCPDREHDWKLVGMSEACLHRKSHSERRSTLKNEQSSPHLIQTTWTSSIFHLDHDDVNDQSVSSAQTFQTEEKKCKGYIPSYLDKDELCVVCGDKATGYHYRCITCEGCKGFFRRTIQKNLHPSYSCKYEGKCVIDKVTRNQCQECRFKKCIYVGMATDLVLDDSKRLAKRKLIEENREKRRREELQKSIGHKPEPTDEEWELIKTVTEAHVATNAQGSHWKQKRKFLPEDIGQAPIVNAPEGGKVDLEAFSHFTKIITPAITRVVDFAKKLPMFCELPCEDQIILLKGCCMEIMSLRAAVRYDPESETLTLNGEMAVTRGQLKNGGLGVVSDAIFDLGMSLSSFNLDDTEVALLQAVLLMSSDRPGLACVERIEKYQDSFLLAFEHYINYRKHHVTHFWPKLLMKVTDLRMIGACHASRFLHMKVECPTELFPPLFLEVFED
# Chain of Glucagon-like peptide 1 receptor (Homo sapiens) (P43220 whole entry, looked up): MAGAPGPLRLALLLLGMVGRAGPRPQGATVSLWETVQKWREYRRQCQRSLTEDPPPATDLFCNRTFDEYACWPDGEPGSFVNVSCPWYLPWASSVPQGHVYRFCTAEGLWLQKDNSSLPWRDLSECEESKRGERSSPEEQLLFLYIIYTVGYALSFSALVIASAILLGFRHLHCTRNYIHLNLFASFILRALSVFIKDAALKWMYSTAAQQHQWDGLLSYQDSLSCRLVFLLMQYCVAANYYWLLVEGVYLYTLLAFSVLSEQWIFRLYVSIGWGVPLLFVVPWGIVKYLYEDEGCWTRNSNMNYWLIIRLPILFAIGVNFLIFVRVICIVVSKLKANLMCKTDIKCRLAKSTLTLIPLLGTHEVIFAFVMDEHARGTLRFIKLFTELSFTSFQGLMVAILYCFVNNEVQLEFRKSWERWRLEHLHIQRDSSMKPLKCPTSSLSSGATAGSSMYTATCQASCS
smiles,measurement,setting,value
C=C(C)[C@H]1Cc2c(ccc3c2O[C@@H]2COc4cc(OC)c(OC)cc4[C@@H]2C3=O)O1,outcome,[1],inactive
same,max response,[2],12.4%
same,Potency,[3],20 µM (active)
same,Potency,[4],inactive
same,Potency,[5],inactive
same,Potency,[6],inactive
same,Potency,[7],11.2 µM (active)
same,outcome,[8],inactive
same,outcome,[9],inactive
same,outcome,[10],inactive
same,Potency,[11],inactive
COc1ccc(Cc2nccc3cc(OC)c(OC)cc23)cc1OC,Potency,[4],inactive
CNCC(O)c1ccc(O)cc1 (stereo not drawn),outcome,[1],inactive
same,max response,[2],8.32%
same,max response,[3],7.59% (inactive)
same,activity change % (negative = inhibition),[12],3.5% (inactive)
same,Potency,[4],inactive
same,outcome,[8],inactive
same,outcome,[10],inactive
same,Potency,[11],inactive
O=C1CC[C@@]2(O)[C@H]3Cc4ccc(O)c5c4[C@@]2(CCN3CC2CC2)[C@H]1O5,Potency,[4],inactive
CCCC(C)(COC(N)=O)COC(=O)NC(C)C (stereo not drawn),outcome,[1],inactive
same,max response,[2],3.28% and 3.87%
same,max response,[3],1.9% (inactive) and -6.86% (inactive)
same,activity change % (negative = inhibition),[12],4.32% (inactive) and -7.39% (inactive)
same,Potency,[4],inactive
same,Potency,[5],inactive
same,Potency,[6],inactive
same,Potency,[13],inactive
same,Potency,[7],inactive
same,outcome,[8],inactive
same,outcome,[9],inactive
same,outcome,[10],inactive
same,Potency,[11],inactive
Oc1cc(Cl)ccc1Oc1ccc(Cl)cc1Cl,outcome,[1],inactive
same,max response,[2],-6.33%
same,Potency,[3],44.7 µM (active)
same,Potency,[4],inactive
same,Potency,[5],inactive
same,Potency,[6],inactive
same,Potency,[13],inactive
same,Potency,[14],inactive
CCn1cc(C(=O)O)c(=O)c2ccc(C)nc21,Potency,[4],inactive
Oc1cccc2cccnc12,outcome,[1],inactive
same,max response,[2],12%
same,max response,[3],-19.8% (inactive)
same,activity change % (negative = inhibition),[12],-18.8% (inactive) and -22.1% (inactive)
same,Potency,[4],inactive
same,Potency,[5],inactive
same,Potency,[13],inactive
C[C@H]1O[C@@H](O[C@H]2[C@@H](O)C[C@H](O[C@H]3[C@@H](O)C[C@H](O[C@H]4CC[C@@]5(C)[C@H](CC[C@@H]6[C@@H]5CC[C@]5(C)[C@@H](C7=CC(=O)OC7)CC[C@]65O)C4)O[C@@H]3C)O[C@@H]2C)C[C@H](O)[C@@H]1O,outcome,[1],inactive
CN(C)[C@@H]1C(=O)C(C(N)=O)=C(O)[C@@]2(O)C(=O)C3=C(O)c4c(O)cccc4[C@@](C)(O)[C@H]3C[C@@H]12,Potency,[4],inactive
C[C@]12CCC(=O)C(O)=C1CC[C@@H]1[C@@H]2CC[C@]2(C)C(=O)CC[C@@H]12,max response,[2],17.4%
same,max response,[3],13.8% (inactive)
same,activity change % (negative = inhibition),[12],9.32% (inactive)
same,outcome,[8],inactive
same,viability (% of control),[15],87.8%
same,"viability, percent of control",[16],87.5%
COc1cc2c(c(OC)c1OC)-c1ccc(OC)c(=O)cc1[C@@H](NC(C)=O)CC2,activity change % (negative = inhibition),[12],-20.1% (inactive)
same,Potency,[13],0.102 µM (active)
same,Potency,[14],0.0891 µM (active)
NCC(O)c1ccc(O)cc1 (stereo not drawn),max response,[2],5.99%
same,max response,[3],1.76% (inactive)
same,Potency,[4],inactive
same,Potency,[5],inactive
same,Potency,[6],inactive
same,Potency,[13],16.1 µM (active)
same,Potency,[7],inactive
same,outcome,[8],inactive
same,outcome,[9],inactive
same,outcome,[10],inactive
C#CCN(C)[C@H](C)Cc1ccccc1,Potency,[4],inactive
OCCOc1ccccc1,outcome,[1],inactive
same,max response,[2],-0.71% and -11.6% and -11.4%
same,max response,[3],15.3% (inactive) and -5.21% (inactive) and -13.9% (inactive)
same,activity change % (negative = inhibition),[12],12.7% (inactive) and 7.54% (inactive) and 6.22% (inactive)
same,Potency,[4],inactive
same,Potency,[5],inactive
same,Potency,[13],inactive
CCOP(=S)(OCC)Oc1cc(C)nc(C(C)C)n1,outcome,[1],inactive
same,max response,[2],-12.3% and -5.87%
same,max response,[3],-2.21% (inactive) and -10% (inactive)
same,activity change % (negative = inhibition),[12],-8.33% (inactive) and 8.71% (inactive)
same,Potency,[4],inactive
same,Potency,[5],inactive
same,Potency,[6],inactive
same,Potency,[13],inactive
same,Potency,[14],inactive
CC(C)[N+](C)(CCOC(=O)C1c2ccccc2Oc2ccccc21)C(C)C,Potency,[4],inactive
Nc1ccncc1,outcome,[1],inactive
same,max response,[2],-5.09%
same,max response,[3],-7.1% (inactive)
same,Potency,[4],inactive
same,Potency,[5],inactive
same,Potency,[6],inactive
same,Potency,[13],inactive
same,Potency,[7],inactive
same,outcome,[8],inactive
same,outcome,[9],inactive
same,outcome,[10],inactive
same,Potency,[11],inactive
Cc1ccc2c(c1)C1CN(C)CCC1N2 (stereo not drawn),Potency,[4],inactive
Clc1ccc(CCC(Cn2ccnc2)Sc2c(Cl)cccc2Cl)cc1 (stereo not drawn),Potency,[4],5.01 µM (active)
Oc1ccc(Cl)cc1Cc1ccccc1,outcome,[1],inactive
same,max response,[2],-5.58%
same,max response,[3],-16.2% (inactive)
same,activity change % (negative = inhibition),[12],-6.58% (inactive) and 9.11% (inactive)
same,Potency,[4],inactive and 44.7 µM (active)
same,Potency,[5],inactive
same,Potency,[6],inactive
same,Potency,[13],inactive
same,Potency,[14],inactive
N[C@@H](Cc1ccc(Oc2cc(I)c(O)c(I)c2)c(I)c1)C(=O)O,Potency,[4],inactive
O=c1[nH]c2ccccc2n1C1CCN(CCCC(c2ccc(F)cc2)c2ccc(F)cc2)CC1,max response,[2],-25.7%
same,Potency,[3],17.8 µM (active)
same,Potency,[5],inactive
same,Potency,[7],inactive
same,outcome,[8],inactive
same,outcome,[9],inactive
same,outcome,[10],inactive
same,Potency,[11],inactive
N[C@@H]1C[C@H]1c1ccccc1,Potency,[4],inactive
C=CCN1CC[C@]23c4c5ccc(O)c4O[C@H]2C(=O)CC[C@@]3(O)[C@H]1C5,Potency,[4],inactive
